A selection: hits, their analogues and other compounds. The true share with any hit is near 2.8%.
Pol iota inh = qHTS for Inhibitors of Polymerase Iota; DNA polymerase iota (Homo sapiens), Q9UNA4; Pol iota fluorescent replication assay, 10 min; Potency, µM (doses to about 115 µM), hits mostly inhibitors; hit rate 1% among 390,000
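Fluorescent replication assay read twice, at 0 min and 10 min after adding 50 nM (final) substrate. Enzyme (10 nM) and compounds were first incubated 15 min at room temperature; enzyme-free buffer wells were negative controls.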
PI5P4Ka inh = qHTS for Inhibitors of phosphatidylinositol 5-phosphate 4-kinase (PI5P4K); PI5P4Kalpha enzyme, ADP-Glo luminescence, 60 min; hits give low values; hit rate 1.2% among 330,000; max response, %; active = max response of -50% or lower; inconclusive = between -30% and -50%; inactive = -30% or higher; note: value at the top dose of about 77 µM
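Luminescence from ADP-Glo served as readout of PI5P4Kalpha activity in a qHTS format. Reaction: enzyme, substrate, compound, ATP at 5 microM final, 60 min at RT.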
Pol eta inh-1 = qHTS for Inhibitors of Polymerase Eta | DNA polymerase eta (Homo sapiens), Q9Y253 | recombinant Pol eta, fluorescent DNA replication assay | Potency, µM (series often up to 114 µM), most hits filed as inhibitors | hit rate 1.2% among 390,000
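Pol eta at 10 nM preincubated with compounds 15 min at room temperature; reaction started with fluorescent substrate (50 nM final) and read kinetically at 0 and 10 min.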
Pol kappa inh-1 = qHTS for Inhibitors of Polymerase Kappa | DNA polymerase kappa (Homo sapiens), Q9UBT6 | hit rate 0.53% among 400,000 | purified Pol kappa, fluorescent DNA synthesis assay, 10 min | Potency, µM (series often up to 107 µM), usual class: inhibitors
Target sequence (Q9UBT6 whole entry, looked up): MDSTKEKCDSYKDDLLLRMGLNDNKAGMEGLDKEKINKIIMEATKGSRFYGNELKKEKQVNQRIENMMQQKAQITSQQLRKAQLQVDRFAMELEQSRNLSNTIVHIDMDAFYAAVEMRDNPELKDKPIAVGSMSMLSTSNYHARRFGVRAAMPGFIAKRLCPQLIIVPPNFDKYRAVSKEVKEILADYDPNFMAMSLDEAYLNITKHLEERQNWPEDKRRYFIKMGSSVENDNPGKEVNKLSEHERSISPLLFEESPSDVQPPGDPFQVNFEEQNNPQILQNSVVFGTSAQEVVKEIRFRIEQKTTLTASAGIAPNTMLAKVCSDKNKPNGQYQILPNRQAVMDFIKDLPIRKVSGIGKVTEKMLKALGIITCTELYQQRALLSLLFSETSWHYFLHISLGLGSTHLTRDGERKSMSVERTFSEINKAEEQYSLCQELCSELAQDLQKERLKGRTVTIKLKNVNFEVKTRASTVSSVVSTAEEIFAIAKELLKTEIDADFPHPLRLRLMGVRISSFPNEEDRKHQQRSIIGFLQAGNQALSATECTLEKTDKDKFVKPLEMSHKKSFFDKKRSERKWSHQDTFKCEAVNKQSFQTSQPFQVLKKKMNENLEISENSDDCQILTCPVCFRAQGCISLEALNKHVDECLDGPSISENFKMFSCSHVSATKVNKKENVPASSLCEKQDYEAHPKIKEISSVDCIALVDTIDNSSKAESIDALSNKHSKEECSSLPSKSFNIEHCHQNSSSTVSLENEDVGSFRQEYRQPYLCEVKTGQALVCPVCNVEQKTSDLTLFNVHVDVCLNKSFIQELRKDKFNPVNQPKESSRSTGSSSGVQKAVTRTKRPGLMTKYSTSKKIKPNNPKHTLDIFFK
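Pol kappa 10 nM + cpd, 15 min RT; start w/ substrate 50 nM final; fluorescence kinetic read, 0 and 10 min. Neg ctrl: buffer, no enzyme.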
Pol beta inh = qHTS Assay for Inhibitors of DNA Polymerase Beta. P06746. Pol beta primer extension/strand displacement, fluorescence kinetic. Potency, µM (doses to about 114 µM), actives largely listed as inhibitors. hit rate 1.3% among 340,000
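Curves were derived by four-parameter Hill fits of normalized qHTS data. The kinetic fluorescent primer-extension read was taken at 0 and 10 min after 50 nM substrate, following a 15 min room-temperature preincubation of 10 nM enzyme with compounds.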
FEN1 inh = qHTS Assay for the Inhibitors of Human Flap endonuclease 1 (FEN1). P39748. Recombinant FEN1 flap cleavage, fluorescence, 15 min. Potency, µM (top dose mostly 114 µM), usual class: inhibitors. hit rate 0.35% among 390,000; note: nearly all actives have a fitted effect of over 65% in size
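Compounds are tested as a concentration series against 10 nM FEN1; after a 15 min room-temperature preincubation, 50 nM substrate starts cleavage, with plate reads at 0 and 15 min. Normalized responses are fitted by a Hill equation.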
GALK confirm = Confirmation Assay for Inhibitors of Human Galactokinase (GALK). shares compounds with Pol eta inh-1. purified GALK, Kinase-Glo ATP depletion luminescence. Potency, µM (top dose mostly 115 µM), most hits filed as inhibitors. hit rate 70% among 150. AID 2015, 2009
Redox cycling = Confirmatory Assay for Inhibitors of Human Galactokinase (GALK): Phenol-HRP redox assay counterscreen. shares compounds with Pol eta inh-1. Phenol red-HRP H2O2 redox cycling, absorbance 600 nm. Potency, µM (top dose mostly 115 µM), most hits filed as inhibitors. hit rate 40% among 150. AID 2035, 2009
HEK293 tox = Secondary Assay for Inhibitors of Human Galactokinase (GALK): HEK-293 Cell Viability Assay. AID 2547, 2010. hit rate 10% among 170. shares compounds with Pol eta inh-1. HEK-293 viability, ATP luminescence (CellTiter-Glo), 24/48 h. Potency, µM (doses to about 46.1 µM), actives largely listed as inhibitors
Pol kappa inh-2 = qHTS for Inhibitors of Polymerase Kappa: Confirmatory Assay for Cherry-picked Compounds; Potency, µM, most hits filed as inhibitors; shares compounds with Pol eta inh-1; purified Pol-kappa, fluorescent strand-displacement substrate; hit rate 76% among 920
Pol eta inh-2 = qHTS for Inhibitors of Polymerase Eta: Confirmatory Assay for Cherry-picked Compounds; shares compounds with Pol eta inh-1; Pol eta primer extension, TAMRA/BHQ fluorescence, 10 min; Potency, µM, most hits filed as inhibitors; hit rate 64% among 2,600; AID 720502, 2013
Each line names hits and unclear results; the compound was inactive in the other large screens (follow-up assays come after a bar, where shown). Unless noted, calls come from the whole dose curve; as a rule, active = well fitted curve in the direction sought with a large enough effect; inconclusive = small, poorly fitted or top-dose-only effect, or another doubt; inactive = no such curve, though single readings can be large; an effect the other way counts as inactive or inconclusive.

Cc1ccc(S(=O)(=O)N2[C@@H](c3ccc(C(C)(C)C)cc3)C(C(=O)O)=CC[C@H]2c2cccc(Cl)c2)cc1	Pol iota inh inconclusive, PI5P4Ka inh inconclusive, Pol eta inh-1 89µM, Pol kappa inh-1 inconclusive (no result: Pol beta inh) | Pol kappa inh-2 67 | Pol eta inh-2 inconclusive
COc1ccc(/C=C2\SC(=S)N(CCCC(=O)Nc3ccc(C(=O)O)cc3)C2=O)cc1OC	Pol iota inh 56µM, Pol eta inh-1 inconclusive, Pol beta inh inconclusive, FEN1 inh inconclusive | Pol kappa inh-2 42
O=C(O)c1ccc(Cn2cc(/C=C\[N+](=O)[O-])c3ccccc32)o1	Pol iota inh 8.9µM, Pol eta inh-1 22µM, Pol kappa inh-1 inconclusive, Pol beta inh inconclusive | Pol eta inh-2 76
COc1cc(N(C(C)=O)c2ccc(O)c(C(=O)O)c2)c2ncccc2c1	PI5P4Ka inh inconclusive, Pol eta inh-1 50µM (no result: Pol iota inh, Pol kappa inh-1, Pol beta inh, FEN1 inh) | Pol eta inh-2 85
CC1CCCCN1C(=O)COC(=O)c1ccc(=O)n(Cc2ccccc2)n1 (stereo unspecified)	none (no result: Pol beta inh)
O=C1CCCC2=C1C1(CCCCC1)N=C(Nc1nc3ccccc3o1)N2	FEN1 inh inconclusive (no result: PI5P4Ka inh) | GALK confirm 16.8µM | Redox cycling inactive | HEK293 tox inactive
S=c1[nH]nc(-c2cc(-c3ccccc3)n[nH]2)n1/N=C/c1ccccc1	none
CC1=CC2=NC(=O)/C(=C\c3cccn3CCOc3ccccc3C)C(=N)N2O1	Pol iota inh inconclusive
COc1cccc(/C=N/NC(=O)Cn2cnc3c2c(=O)n(C)c(=O)n3C)c1	none
COc1ccc(C2N=C(Nc3nc4ccccc4o3)NC3=C2C(=O)CC(C)(C)C3)cc1 (stereo unspecified)	none (no result: PI5P4Ka inh, Pol eta inh-1, Pol beta inh) | HEK293 tox inactive
NC(=O)C1CCN(C(=O)c2ccc3c(=O)n(Cc4ccco4)c(SCc4ccc([N+](=O)[O-])cc4)nc3c2)CC1	Pol iota inh inconclusive
CCN(CC)CCCN1C(=O)C2C(C(=O)Nc3ccc(C(C)C)cc3)C3C=CC2(O3)C1C(=O)NC1CCCCC1 (stereo unspecified)	none
CC(=O)N1CCN(C(=O)CCc2nc3sc4c(c3c(=O)[nH]2)CCCC4)CC1	none
CSc1cccc(NC(=O)C(C)NS(=O)(=O)c2ccc(F)cc2)c1 (stereo unspecified)	none (no result: PI5P4Ka inh)
COCCOC(=O)C1=C(C)NC2=C(C(=O)CC(C)(C)C2)C1c1cccnc1 (stereo unspecified)	none
CCc1noc(C)c1C(=O)NNC(=O)COc1ccc(Br)cc1	none
Cc1ccc(C(=O)NCC(=O)OCC(=O)Nc2ccccc2C#N)s1	none
Cc1[nH]c(-c2ccc(F)cc2)cc1C(=O)N1CCN(c2ccccc2F)CC1	none
O=C(Cc1nnc(NC(=O)c2ccccc2)s1)N/N=C\c1ccc(O)c(O)c1	Pol iota inh 2.24µM, PI5P4Ka inh -74.5, Pol eta inh-1 3.16µM, Pol kappa inh-1 3.16µM, Pol beta inh 7.08µM, FEN1 inh inconclusive | Pol kappa inh-2 9.47 | Pol eta inh-2 37.9
CC(C)(C)NC(=O)c1ccc2c(c1)C(=O)N(Cc1ccco1)C2=O	none
COc1ncc2nc(-c3cc(F)cc(F)c3)c(=O)n(CCC#N)c2n1	none (no result: Pol iota inh, PI5P4Ka inh, Pol eta inh-1, Pol beta inh, FEN1 inh)
Cc1nnc(SCC(=O)NCc2ccco2)[nH]c1=O	Pol iota inh inconclusive, Pol eta inh-1 31.6µM, Pol kappa inh-1 inconclusive (no result: PI5P4Ka inh) | Pol eta inh-2 30.1
Cc1cc(C(=O)Nc2cccc3ccccc23)co1	none
CCOc1ccc(/C=N/NC(=O)c2cc3c(OC)cc(OC)cc3[nH]2)cc1OC	Pol eta inh-1 inconclusive, Pol beta inh inconclusive, FEN1 inh inconclusive
Cc1nc2c(nc1C)C(=O)c1ccccc1C2=O	Pol eta inh-1 inconclusive (no result: Pol beta inh)
CCc1oc(C(=O)O)cc1COC	Pol iota inh inconclusive, Pol eta inh-1 28.2µM, Pol beta inh 22.4µM | Pol eta inh-2 30.1
COc1ccccc1OCC(=O)NCc1ccco1	none (no result: PI5P4Ka inh)
O=C(CCCN1C(=O)/C(=C\c2ccccc2)SC1=S)Nc1cccc(C(=O)O)c1	Pol iota inh inconclusive
CC[C@]12C(=O)N(C)C[C@H]([C@@H]3C(=O)N(Cc4ccccc4)C(=O)[C@@H]31)N2C(=O)c1ccc(F)cc1	none (no result: Pol beta inh)
Cc1ccc(F)c(NC(=O)/C(C#N)=C(\O)c2ccc(C(C)(C)C)cc2)c1	Pol iota inh inconclusive, Pol eta inh-1 79µM, Pol beta inh 89µM, FEN1 inh inconclusive | GALK confirm 33µM | Redox cycling inactive | HEK293 tox inactive

From PubChem
